Data taken from PubChem BioAssay (Tox21).
Records with an inconclusive call do not appear. Calls of active or inactive are those of the source. Calls come from the whole dose curve; as a rule, active = well fitted cell-killing curve with a large enough effect in the repeat runs; inconclusive = weak or mixed curves, or effect the other way; inactive = flat fitted curve, though single readings scatter.

Test: Caspase-3/7 induction in HepG2 cells by small molecules, qHTS cell viability counter screen (AID 1346981); note: nearly all actives have a fitted effect of over 30% in size
Conditions: CellTiter-Fluor fluorescence, 17 h; series mostly up to 92.4 µM; activity change, negative = cytotoxicity: at the top concentration
Description: U.S. Tox21 Program National Center for Advancing Translational Sciences [NCATS] NIH Chemical Genomics Center [NCGC] U.S. Environmental Protection Agency [EPA] National Institutes of Environmental Health Sciences [NIEHS] National Toxicology Program [NTP] U.S. Food and Drug Administration [FDA] Tox21 Assay Overview: Apoptosis is a process of programmed cell death and plays a central role in the development of multicellular organisms. It is a highly regulated process and induces cell death by activating caspases, which are the members of cysteine aspartic acid-specific protease (caspase) family. Caspases involved in apoptosis are classified by their mechanism of action as initiator caspases (caspase-2, -8, -9 and -10) and executioner caspases (caspase-3, -6, and -7). Inhibition of apoptosis results in number of cancers, autoimmune diseases, inflammatory diseases and viral infection. To identify small molecule compounds that induce apoptosis, a homogeneous, luminescent Caspase-Glo 3/7 assay was used. Wild type HepG2 cells were used to screen Tox21 libraries for identifying caspase-3/7 activity inducers. Also cytotoxicity of the compounds was tested in parallel by measuring the cell viability using CellTiter-Fluor assay system in the same wells.
Tox21 Assay Protocol Summary: HepG2 cells were dispensed at 2,000 per well in 5uL of culture medium into white solid bottom 1536-well plates (Corning Life Sciences, Corning, NY) using a Multidrop Combi (Thermo Scientific, Waltham, MA) dispenser. The assay plates were incubated at 37 C and 5% CO2 for 5hr, and then 23nL of compounds dissolved in DMSO and positive control were transferred using a Pintool station ([…], San Diego, CA). The assay plates were incubated at 37C and 5% CO2 for 17hr. For cytotoxicity read, after 16hr incubation at 37C, 1uL CellTiter-Fluor reagent (Promega Corporation, Madison, WI) was added to each well of the assay plates using Flying Reagent Dispenser (FRD, Aurora Discovery, San Diego, CA). After 1hr incubation at 37C and 5% CO2, the fluorescence signal was quantified using a ViewLux plate reader (PerkinElmer, Shelton, CT).
% is set by controls: 0 for no effect and ±100 for the full control effect.

Compound	activity change, negative = cytotoxicity
C[C@@H]1CCC[C@H](C)N1	12.5% [at 42.5 µM] (inactive)
NC(=O)N[C@@H](CCC(=O)O)C(=O)O	1.92% [at 42.5 µM] (inactive)
NC(N)=NCCN1CCCCCCC1	-1.53% [at 0.349 µM] (inactive)
[O-][n+]1cccc(CO)c1	4.66% [at 42.5 µM] (inactive)
COC(=O)C1=C(C)NC(C)=C(C(=O)OC(C)C)C1c1cccc2nonc12 (stereo not given)	-23.7% [at 42.5 µM] (inactive)
CN(C)CCN(C)CCN(C)C	-1.39% (inactive)
CCC(C)(CCCC(C)C)OC(C)=O (stereo not given)	0.0159% (inactive)
Cc1ncc(COP(=O)(O)O)c(C=O)c1O	5.23% [at 42.5 µM] (inactive)
CC(C)(C)c1ccc(-c2ccc(C(C)(C)C)cc2)cc1	1.27% (inactive)
CCCCCCCC1CCCC1=O (stereo not given)	-4.2% (inactive)
C=C[Si](OC(C)=O)(OC(C)=O)OC(C)=O	1.38% (inactive)
NC(CCC(=O)O)C(=O)O (stereo not given)	3.54% (inactive)
CC(CC=O)CC(C)(C)C (stereo not given)	1.77% (inactive)
CO[Si](C)(OC)c1ccccc1	3.18% (inactive)
C=CN1CCCCCC1=O	3.18% (inactive)
CCOC(=O)COc1cc(-n2ncc(C(F)(F)F)c(C)c2=O)c(F)cc1Cl	0.744% (inactive)
CO[C@@]1(NC(=O)C(C(=O)O)c2ccc(O)cc2)C(=O)N2C(C(=O)O)=C(CSc3nnnn3C)CO[C@@H]21 (stereo not given in full)	-3.83% [at 42.5 µM] (inactive)
CCCc1ncc(C[n+]2ccccc2C)c(N)n1	12.6% [at 42.5 µM] (inactive)
CC(C)NNC(=O)c1ccncc1	0.732% [at 42.5 µM] (inactive)
CC(=O)Nc1ccc(OCC(O)CNC(C)C)cc1 (stereo not given)	6.92% [at 42.5 µM] (inactive)

Compound	activity change, negative = cytotoxicity
CC(C)CCCO	0.0266% (inactive)
CC1=NN(c2cccc(S(=O)(=O)O)c2)C(=O)C1	1.06% (inactive)
C=C(C)C(=O)OCC(O)CO (stereo not given)	-0.75% [at 42.5 µM] (inactive)
CCCCCCC1CCC(=O)O1 (stereo not given)	6.49% (inactive)
COc1ccc2cc1Oc1cc3c(cc1OC)CC[N+](C)(C)[C@H]3Cc1ccc(cc1)Oc1c(OC)c(OC)cc3c1[C@@H](C2)[N+](C)(C)CC3	7.2% [at 42.5 µM] (inactive)
Cc1ccc(C(=O)c2ccc(CC(=O)O)n2C)cc1	-0.788% [at 42.5 µM] (inactive)
CN(C)CCCN(C)CCCN(C)C	2.87% (inactive)
CCCCCCCCN1CCCC1=O	0.84% (inactive)
CCCCCCCCCCCCCCC(=O)O	-3.26% (inactive)
O=C(O)CNC(=O)c1ccccc1	5.4% [at 42.5 µM] (inactive)
O=C(O)CCSCCC(=O)O	3.79% (inactive)
O=[N+]([O-])c1ccc(/C=N\O)o1	6.47% [at 42.5 µM] (inactive)
CCOc1ccccc1OCC	9.59% (inactive)
CN1[C@@H]2CC[C@H]1CC(OC(=O)C(O)c1ccccc1)C2 (stereo not given in full)	2.25% [at 42.5 µM] (inactive)
CCOC(=O)c1ccccc1	2.9% (inactive)
CC(N)C12CC3CC(CC(C3)C1)C2 (stereo not given)	4.41% [at 42.5 µM] (inactive)
CCCOC(=O)CC	2.47% (inactive)
Nc1ccccn1	4.48% (inactive)
C[N+]1(C)CCCC(OC(=O)C(O)(c2ccccc2)c2ccccc2)C1 (stereo not given)	0.319% [at 42.5 µM] (inactive)
CC(COc1ccccc1)NN (stereo not given)	5.94% [at 42.5 µM] (inactive)
